Experimental data as given in the supplement of paper PMC12645437, “Orthogonal IMiD-Degron Pairs Induce Selective Protein Degradation in Cells” (ACS Chemical Biology, 2025).
Whole data set: some 8,300 sequences, median “log2 fold change of degron read counts, EGFP-low vs EGFP+ sorted cells (limma voom), compound-induced degradation” near -1.1, cut for the highest 2% near 3.2. The entries come from a sample that favours the highest values as a whole.

T1: CRBN, Q96SW2
T1 chain: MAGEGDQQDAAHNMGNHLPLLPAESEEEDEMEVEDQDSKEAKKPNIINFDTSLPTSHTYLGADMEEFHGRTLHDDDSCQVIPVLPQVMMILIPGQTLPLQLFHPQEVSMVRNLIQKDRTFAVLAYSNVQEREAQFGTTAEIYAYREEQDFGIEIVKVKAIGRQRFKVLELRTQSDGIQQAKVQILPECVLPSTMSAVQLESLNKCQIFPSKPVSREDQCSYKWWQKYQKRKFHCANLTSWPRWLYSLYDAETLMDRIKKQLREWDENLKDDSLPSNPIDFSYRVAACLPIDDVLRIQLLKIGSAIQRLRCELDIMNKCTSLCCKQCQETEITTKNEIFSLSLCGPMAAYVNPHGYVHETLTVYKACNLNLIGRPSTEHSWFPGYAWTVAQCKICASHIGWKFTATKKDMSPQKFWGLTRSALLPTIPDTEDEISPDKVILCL


Target: T1, CRBN, Q96SW2
Experiment: log2 fold change of degron read counts, EGFP-low vs EGFP+ sorted cells (limma voom), compound-induced degradation; higher = more compound-induced degradation of the degron-EGFP fusion; degrons are variants of IKZF1/3 zinc finger 2; compound dose not given here
Conditions: Jurkat, 18 h
[1] = compound: compound 19 (5-tert-butyl-thalidomide)
[2] = compound: compound 22 (5-morpholino-thalidomide)
[3] = compound: compound 33 (diphenyl IMiD analogue)
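Further: pooled lentiviral library of zinc finger degron-EGFP fusions in mCherry-positive Jurkat cells, FACS-sorted after compound exposure, with degron abundance counted by next-generation sequencing.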

| Sequence | log2 fold change of degron read counts [1] | log2 fold change of degron read counts [2] | log2 fold change of degron read counts [3] | log2 fold change of degron read counts (compound: thalidomide) |
| --- | --- | --- | --- | --- |
| FWCNVCGAPFTQKGNLLRHIKL [46F_47W_49N_50V_52G_53A_54P_55F_67L_, Q9UKT9] | 1.34 | 1.28 | 0.648 | -0.594 |
| FNCNQCGRAFTQKGNLLRHIKL [46F_47N_49N_50Q_52G_53R_54A_55F_67L_, Q9UKT9] | -2.53 | -3 | -2.84 | -2.82 |
| FLCNQCGRKFTQKGNLLRHIKL [46F_47L_49N_50Q_52G_53R_54K_55F_67L_, Q9UKT9] | -3.07 | -2.98 | -2.46 | -1.94 |
| FTCEVCGADFTQKGNLLRHIKL [46F_47T_49E_50V_52G_53A_54D_55F_67L_, Q9UKT9] | -1.27 | -0.646 | -0.114 | 0.571 |
| FWCDVCGAFFTQKGNLLRHIKL [46F_47W_49D_50V_52G_53A_54F_55F_67L_, Q9UKT9] | 0.953 | 1.36 | -0.00384 | -1.88 |
| FECNVCGAIFTQKGNLLRHIKL [46F_47E_49N_50V_52G_53A_54I_55F_67L_, Q9UKT9] | -2.34 | -1.7 | -0.347 | 0.492 |
| FVCEQCGAIFTQKGNLLRHIKL [46F_47V_49E_50Q_52G_53A_54I_55F_67L_, Q9UKT9] | -2.11 | -2.38 | -0.483 | -1.05 |
| FWCPICGAKFTQKGNLLRHIKL [46F_47W_49P_50I_52G_53A_54K_55F_67L_, Q9UKT9] | 2.94 | 3.43 | 1.1 | 0.827 |
| FRCPICGAKFTQKGNLLRHIKL [46F_47R_49P_50I_52G_53A_54K_55F_67L_, Q9UKT9] | -0.704 | 0.123 | 0.417 | 0.809 |
| FHCPICGAKFTQKGNLLRHIKL [46F_47H_49P_50I_52G_53A_54K_55F_67L_, Q9UKT9] | 2.6 | 2.09 | -0.0644 | 0.674 |
| FFCDQCGANFTQKGNLLRHIKL [46F_47F_49D_50Q_52G_53A_54N_55F_67L_, Q9UKT9] | -0.567 | -0.255 | -1.24 | -2.4 |
| FSCDVCGAPFTQKGNLLRHIKL [46F_47S_49D_50V_52G_53A_54P_55F_67L_, Q9UKT9] | 0.883 | -0.0159 | -0.896 | -0.557 |
| LQCNQCGFHCTQKGNLLRHIKL [46L_47Q_49N_50Q_52G_53F_54H_55C_67L_, Q9UKT9] | -2.12 | -2.37 | -2.09 | -1.42 |
| FFCNQCGHGFTQKGNLLRHIKL [46F_47F_49N_50Q_52G_53H_54G_55F_67L_, Q9UKT9] | -2.03 | -2.15 | -2.79 | -2.52 |
| LTCPICGFMCTQKGNLLRHIKL [46L_47T_49P_50I_52G_53F_54M_55C_67L_, Q9UKT9] | 0.987 | 1.84 | 2.27 | 2.3 |
| LSCPICGFMCTQKGNLLRHIKL [46L_47S_49P_50I_52G_53F_54M_55C_67L_, Q9UKT9] | 1.79 | 1.66 | 1.67 | 1.42 |
| LWCPICGFMCTQKGNLLRHIKL [46L_47W_49P_50I_52G_53F_54M_55C_67L_, Q9UKT9] | 2.86 | 3.37 | 2.86 | 1.56 |
| LGCPICGFMCTQKGNLLRHIKL [46L_47G_49P_50I_52G_53F_54M_55C_67L_, Q9UKT9] | 3.42 | 1.83 | 1.01 | 0.537 |
| LVCPICGFMCTQKGNLLRHIKL [46L_47V_49P_50I_52G_53F_54M_55C_67L_, Q9UKT9] | 0.688 | 2.15 | 2.09 | 2.63 |
| LQCPICGFMCTQKGNLLRHIKL [46L_47Q_49P_50I_52G_53F_54M_55C_67L_, Q9UKT9] | 0.655 | 2.15 | 2.04 | 3.55 |
| LKCPICGFMCTQKGNLLRHIKL [46L_47K_49P_50I_52G_53F_54M_55C_67L_, Q9UKT9] | -1.07 | -2.03 | -1.81 | -0.667 |
| LYCPICGFMCTQKGNLLRHIKL [46L_47Y_49P_50I_52G_53F_54M_55C_67L_, Q9UKT9] | 3.14 | 2.92 | 2.43 | 1.14 |
| LECPICGFMCTQKGNLLRHIKL [46L_47E_49P_50I_52G_53F_54M_55C_67L_, Q9UKT9] | -0.459 | -0.68 | 1.22 | 2.37 |
| FVCPQCGAFFTQKGNLLRHIKL [46F_47V_49P_50Q_52G_53A_54F_55F_67L_, Q9UKT9] | -1.99 | -1.44 | -0.515 | -0.988 |
| FCCPICGHFFTQKGNLLRHIKL [46F_47C_49P_50I_52G_53H_54F_55F_67L_, Q9UKT9] | -1.42 | -2.1 | -1.42 | -1.48 |
| FACEICGHNFTQKGNLLRHIKL [46F_47A_49E_50I_52G_53H_54N_55F_67L_, Q9UKT9] | -2.91 | -3.62 | -3.22 | -3.1 |
| FECSVCGHHFTQKGNLLRHIKL [46F_47E_49S_50V_52G_53H_54H_55F_67L_, Q9UKT9] | -3.39 | -3.71 | -3.71 | -3.11 |
| FRCPICGHVFTQKGNLLRHIKL [46F_47R_49P_50I_52G_53H_54V_55F_67L_, Q9UKT9] | -2.24 | -2.31 | -0.964 | -1.86 |
